High-throughput results as filed in PubChem.
Sampled rows, rich in hits. Any-hit rate of the full collection: about 3.8%.
HSF-1 act: increases HSF-1 driven luciferase reporter signal. AID 504408. NIH3T3-HGL HSF-1 luciferase reporter, MG132, 8 h; 100% = twice DMSO control signal. activation, % at 9 µM. hit rate 1.7% among 300,000;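 active means mean replicate activation of at least 50% with a set share of replicates each reaching 50%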;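 further: 0% = median of the neutral control wells and 100% = twice that signal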
HSF1 inhib: HSF1 inhibition; NIH3T3-HGL HSE-luciferase, MG132-induced, luminescence 8 h; stronger effect = lower value; activity change, negative = inhibition, % at 7.5 µM (by protocol); hit rate 0.77% among 300,000;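 active means more than half of replicate wells show activity change below -50%, luminescence cut by over half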;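 further: luciferase reports HSF-1 transcriptional activity via heat shock element; 0% = median of DMSO wells and -100% = zero luminescence signal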
NALP1 yeast inh: NALP1 inhibition | S. cerevisiae NALP1/ASC/caspase-1 growth, X-gal OD620, 72 h | inhibition, % at 10 µM | hit rate 0.61% among 280,000; in the data active means inhibition mostly above about 24%, no sharp cut-off; inactive means mostly below about 32%
HSP90 refold inh: HSP90 refolding inhibition in rabbit reticulocyte lysate; luciferase refolding luminescence, 3 h; inhibition, % at 5.6 µM; hit rate 0.91% among 290,000;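 active means inhibition above the screen-wide mean plus 3 SD, computed separately per campaign, cut at about 16% in these data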;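 further: 0% = DMSO wells and 100% = 60 µM geldanamycin wells; inhibitors lower the luminescence because luciferase stays unfolded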
pCIP destab: p/CIP protein destabilization | Q05BA5 | F442A p/CIP-EGFP cells, EGFP fluorescence, 16 h | decrease of EGFP signal, % at 10 µM | hit rate 0.01% among 290,000;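 active means EGFP signal decrease of at least 30% at 10 µM or well 3 SD below plate mean, unless failing retest; inactive means the rest, including hits failing retest or dose response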
Target sequence (Q05BA5 1-1403): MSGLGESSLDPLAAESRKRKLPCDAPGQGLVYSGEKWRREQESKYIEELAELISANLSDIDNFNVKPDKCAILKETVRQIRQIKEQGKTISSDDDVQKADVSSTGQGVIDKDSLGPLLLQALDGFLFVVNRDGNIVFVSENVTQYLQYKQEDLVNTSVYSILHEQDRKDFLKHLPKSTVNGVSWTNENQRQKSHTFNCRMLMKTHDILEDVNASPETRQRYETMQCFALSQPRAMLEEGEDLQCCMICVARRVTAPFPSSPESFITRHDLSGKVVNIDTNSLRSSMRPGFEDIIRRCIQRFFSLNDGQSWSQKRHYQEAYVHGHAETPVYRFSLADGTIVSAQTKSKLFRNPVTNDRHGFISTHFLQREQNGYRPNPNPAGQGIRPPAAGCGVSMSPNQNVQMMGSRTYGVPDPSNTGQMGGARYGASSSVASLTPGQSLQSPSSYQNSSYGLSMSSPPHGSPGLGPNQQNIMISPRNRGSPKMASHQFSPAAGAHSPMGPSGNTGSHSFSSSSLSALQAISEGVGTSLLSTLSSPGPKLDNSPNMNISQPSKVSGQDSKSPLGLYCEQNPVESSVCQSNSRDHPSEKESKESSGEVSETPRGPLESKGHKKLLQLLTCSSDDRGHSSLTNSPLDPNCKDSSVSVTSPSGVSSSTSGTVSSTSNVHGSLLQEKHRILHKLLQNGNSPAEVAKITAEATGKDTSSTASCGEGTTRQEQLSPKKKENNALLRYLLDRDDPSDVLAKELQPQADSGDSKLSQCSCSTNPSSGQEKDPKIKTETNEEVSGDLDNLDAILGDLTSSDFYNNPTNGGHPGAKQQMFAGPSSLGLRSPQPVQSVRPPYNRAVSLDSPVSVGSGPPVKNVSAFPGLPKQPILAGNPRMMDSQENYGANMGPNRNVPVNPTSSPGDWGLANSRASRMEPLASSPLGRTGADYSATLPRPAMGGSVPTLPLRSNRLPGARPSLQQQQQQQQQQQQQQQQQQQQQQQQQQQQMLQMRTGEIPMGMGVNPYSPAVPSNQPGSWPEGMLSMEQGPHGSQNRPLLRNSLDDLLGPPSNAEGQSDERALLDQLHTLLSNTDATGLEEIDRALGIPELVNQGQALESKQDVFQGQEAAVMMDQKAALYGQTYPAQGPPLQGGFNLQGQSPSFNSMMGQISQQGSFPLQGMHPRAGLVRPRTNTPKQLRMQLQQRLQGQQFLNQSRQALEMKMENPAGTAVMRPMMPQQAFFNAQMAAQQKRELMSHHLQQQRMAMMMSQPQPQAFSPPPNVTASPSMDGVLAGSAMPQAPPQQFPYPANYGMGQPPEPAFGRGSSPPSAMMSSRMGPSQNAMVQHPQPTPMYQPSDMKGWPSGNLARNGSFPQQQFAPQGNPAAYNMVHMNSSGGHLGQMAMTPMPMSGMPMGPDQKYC
Hsp70 act: switches on Hsp70 transcription | HeLa Hsp70 promoter luciferase reporter, luminescence; scaled: vehicle 0, proteasome-inhibitor control 100% | activation, % at 10 µM | hit rate 0.04% among 200,000;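 active means activation above the mean across all tested compounds plus 3 SD, cutoff set per campaign, cut at about 5.5% in these data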;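 further: 100% = MG132 at 30 µM as the positive control and 0% = DMSO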
* marks the source's active call; other numbers are inactive results; · = not tested or not shown.

SMILES	HSF-1 act	HSF1 inhib	NALP1 yeast inh	HSP90 refold inh	pCIP destab	Hsp70 act
S=c1[nH]nc(-c2cc(-c3ccccc3)n[nH]2)n1/N=C/C(Br)=C/c1ccccc1	104.1*	98.7	-6.4	0.0	-16.8	·
C[C@H](CCC(=O)NCC(=O)O)[C@H]1CC[C@H]2C3[C@H](O)C[C@@H]4C[C@H](O)CC[C@]4(C)[C@H]3C[C@H](O)[C@]12C (some centres not stated)	-12.5	-2.9	·	·	·	·
COc1ccc(S(=O)(=O)N2CCCCCC2)cc1C(=O)OCC(=O)NC(N)=O	-18.3	-0.9	4.5	0.4	6.8	0.0
O=C(CN1C(=O)c2ccccc2C1=O)NCCc1c[nH]c2ccc(Cl)cc12	11.1	7.4	28.4	4.9	-0.1	0.1
CCCCOc1ccc(NC(=O)c2cnc(C)cn2)cc1	2.0	3.3	44.8*	3.0	7.5	-0.2
Cc1ccc2c(Cl)c(C(=O)NCCc3ccccc3)sc2c1	76.6*	40.6	15.8	-3.8	10.4	0.3
Cc1ccc(OCCC(=O)OCC(=O)Nc2c(C)nn(-c3ccccc3)c2C)cc1	1.4	0.8	·	·	·	·
Cc1cc(O)c(C2=Nc3ccccc3SC(c3ccc(Cl)cc3)C2)c(=O)o1 (configuration not stated)	-62.9	-54.2*	16.5	7.3	8.1	-0.3
N#CCc1c(C#N)c(N)nc(N2CCN(S(=O)(=O)c3ccccc3F)CC2)c1C#N	172.9*	132.8	12.8	1.3	-14.9	·
Cc1cc(OCC(=O)NCCCn2ccnc2)c2c(C)cc(=O)oc2c1	-11.3	-4.0	5.2	-4.2	14.9	·
Clc1ccccc1CO/N=C1\CCCc2nonc21	23.2	10.9	42.6*	1.9	-5.7	0.1
CCOc1ccccc1OCC(=O)Oc1ccc(C)c(C)c1	-10.3	-4.0	22.4	-3.6	7.9	·
CCn1cc(CNC(=O)C2CCC(=O)N(CCc3cccc(F)c3)C2)cn1 (configuration not stated)	-9.0	2.2	2.2	-0.4	3.3	·
COc1ccc(N(CC(=O)N2CCN(C)CC2)S(=O)(=O)c2ccccc2)cc1	1.9	-11.1	29.3	3.8	3.4	·
COc1ccc(CN2CCC(=O)N([C@H](CO)c3ccccc3)CC2)cc1	9.8	-2.2	3.3	-1.4	-8.0	·
CC(C)(C)c1nnc(NC(=O)C2CC(=O)N(CCc3ccc(F)cc3)C2)s1 (configuration not stated)	-12.8	-0.8	14.4	-5.2	-14.5	·
CCOc1ccc(C(=O)N2CCC3(CC2)NCCc2[nH]cnc23)cc1OCC	-12.4	-6.4	15.1	0.9	-1.3	·
Cc1ccc(S(=O)(=O)N2CCCC(C(=O)NCCc3ccc4c(c3)OCO4)C2)cc1 (configuration not stated)	-76.2	-68.5*	12.4	-4.2	8.4	-0.3
Cc1ccc(CSCCNS(=O)(=O)c2ccccc2)cc1	-21.9	-18.3	25.3	1.8	2.4	-0.4
CCCC(=O)Nc1cc(-c2nn(C)c(=O)c3ccccc23)ccc1OC	59.5*	25.5	5.5	0.4	-8.6	-0.3
CCOCCn1ccc2c(OCC(=O)NCc3ccccc3)cccc2c1=O	8.2	2.2	·	·	·	·
NC(=O)c1nsc(C(=O)N(Cc2cccnc2)C(C(=O)NCc2ccc(F)cc2)c2ccc(O)cc2)c1N (configuration not stated)	14.7	11.9	-1.9	5.1	1.5	·
COC(=O)/C(C#N)=C/c1c(N2CCN(c3ccccc3)CC2)nc2ccccn2c1=O	36.4	31.8	5.6	-0.9	-15.2	·
COc1cc(NC(=O)c2ccc(C)cc2)c(OC)cc1NC(=O)CN1CCOCC1	60.3*	52.1	-9.0	0.7	7.6	0.0
CCOC(=O)/C(=N/Nc1ccccc1)Sc1nnnn1-c1ccc(C)cc1	6.4	6.7	31.6	2.5	-0.9	-0.2
SMILES	HSF-1 act	HSF1 inhib	NALP1 yeast inh	HSP90 refold inh	pCIP destab	Hsp70 act
Cc1ccc2c(c1)c1c(n2CC(O)CN2CCC(C)CC2)CCCC1 (configuration not stated)	30.2	7.3	-4.5	1.6	-3.1	·
COc1ccc(N2CCN(C3CCCN(Cc4cccc(C(C)=O)c4)C3)CC2)cc1 (configuration not stated)	-19.4	-1.2	-1.1	1.0	-5.3	·
C/C(CC(=O)Nc1ccc(Cl)cc1C(F)(F)F)=N\NC(=O)c1ccccn1	29.1	27.0	5.4	5.6	4.5	·
CCN(CC)CCOC(=O)c1ccc([N+](=O)[O-])cc1	-20.5	-6.4	26.0	0.4	-38.5	·
Cc1cc2nc(-c3ccc(SCC(=O)NC(C)C)nc3)[nH]c2cc1C	40.5	26.2	8.9	-0.8	-13.7	0.0
Cn1ccnc1-c1nnn(-c2ccc(Cl)c(Cl)c2)n1	-1.2	0.9	·	·	·	·
COc1ccccc1NC(=O)NNC(=O)CN1C(=O)COc2ccccc21	0.1	1.5	17.2	-2.2	-2.6	·
CCOC(=O)c1ccc(NC(=O)CC2Sc3ncnn3C2=O)cc1 (configuration not stated)	3.5	-4.6	93.3*	5.4	-9.1	0.1
O=C1CSC(c2cccc(F)c2)N1c1ccccc1 (configuration not stated)	-7.8	3.6	0.6	1.9	-8.3	·
CCOc1ccc(S(=O)(=O)NNC(=S)Nc2ccc(Br)cc2)cc1	112.6*	86.6	15.9	1.6	-0.2	-0.3
O=C(NCCC1=CCCCC1)c1ccc(Cl)cc1	59.0*	37.2	2.4	7.6	3.4	-0.3
O=C(NCc1ccccn1)C1CCCN(S(=O)(=O)c2cccc3nsnc23)C1 (configuration not stated)	-18.4	3.2	31.8*	1.1	7.6	0.0
CCOC(=O)CNc1ncc(C(F)(F)F)cc1Cl	-34.3	-22.4	5.2	-2.8	-0.3	0.0
O=C(N/N=C/C(Br)=C/c1ccccc1)c1cc(-c2ccco2)[nH]n1	130.2*	125.0	11.6	0.8	-14.6	0.1
O=C(NCc1cccc(Cl)c1)C1CCCO1 (configuration not stated)	-5.8	-9.0	31.9*	-3.3	-6.9	0.7
COC(=O)c1ccc(Oc2ccc(S(=O)(=O)N3CCCCC3)cc2N)cc1	-0.8	-5.9	56.1*	0.3	-19.3	·
CN1CCSc2ccc(C(=O)Nc3ccc(Cl)cc3)cc21	122.4*	79.7	·	-4.2	8.1	·
CCN(CC)CCCN(C(=O)c1ccco1)c1nc(-c2ccc(C)cc2)cs1	-76.2	-69.4*	16.0	3.1	-6.3	-0.3
O=Cc1c(-c2ccc(Cl)cc2)oc2ccc(O)cc12	-57.5	-55.1*	·	·	·	·
COc1ccc(C(NC(=O)c2ccc(=O)[nH]c2)C(=O)Nc2ccc(C(C)C)cc2)cc1 (configuration not stated)	-72.0	-61.2*	11.3	-0.3	10.4	-0.2
COc1ccc(CCNC(=O)C2Cc3ccccc3C(=O)O2)cc1 (configuration not stated)	4.4	-4.3	9.9	-2.8	10.8	0.2
COc1ccc(S(=O)(=O)N(C)CC(=O)N2CCC(C(N)=O)CC2)cc1Cl	66.0*	25.2	3.1	3.0	-13.8	-0.3
Brc1ccc(-n2cnc(-c3ccccc3)c2)cc1	77.5*	45.9	7.2	4.2	7.8	·
CC(Cc1cccs1)NC(=O)Nc1ccc(Cl)cc1 (configuration not stated)	61.9*	30.2	-27.9	0.3	-6.6	0.3
COc1ccc(/C=C2\SC(N3CCCCC3)=NC2=O)cc1	5.1	4.1	-12.9	-2.2	-1.1	·
